# Only some compounds are listed: those with a hit (about 3.5% of all), similar ones and a draw of the others.
# FBW7 activator: human FBW7 E3 ligase activation, primary screen | Q969H0 | AlphaScreen FBW7–phospho-cyclin E peptide binding, activator screen | normalized activity (activation), % at 26.1 µM | hit rate 0.13% among 650,000 | AID 1259310; in the data active means normalized activity above about 1.9%;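 further: purified mutant Fbw7 with reduced substrate affinity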
# TEAD-YAP block: TEAD-YAP interaction inhibition. HEK-TIYL cells, TEAD-Gal4/YAP UAS-luciferase luminescence. inhibition, % at 9.12 µM. hit rate 1.4% among 640,000. AID 1259422; in the data active means inhibition above about 32%
# GPR151 ag: activators of human GPR151. hit rate 1% among 650,000. activation, % at 11.2 µM. AID 1508602. PathHunter beta-arrestin GPR151 cells, luminescence. Q8TDV0; in the data active means activation above about 4.9%
# Target sequence (Q8TDV0 whole entry, looked up): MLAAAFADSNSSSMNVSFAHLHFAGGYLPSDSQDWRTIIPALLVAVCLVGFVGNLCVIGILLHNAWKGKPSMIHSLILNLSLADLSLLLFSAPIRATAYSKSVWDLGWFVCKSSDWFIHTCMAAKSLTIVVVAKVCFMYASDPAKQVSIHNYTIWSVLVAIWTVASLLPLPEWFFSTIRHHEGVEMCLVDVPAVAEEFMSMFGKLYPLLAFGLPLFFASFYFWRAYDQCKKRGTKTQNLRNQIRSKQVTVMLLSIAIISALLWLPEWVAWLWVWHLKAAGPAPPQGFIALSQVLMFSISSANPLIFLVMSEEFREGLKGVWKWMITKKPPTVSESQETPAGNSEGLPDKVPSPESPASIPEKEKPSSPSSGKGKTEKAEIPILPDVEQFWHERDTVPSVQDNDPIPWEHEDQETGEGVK
# MITF inh: blocks human microphthalmia-associated transcription factor | O75030 | AlphaScreen MITF homodimerization, bead proximity signal | inhibition, % at 2.6 µM | hit rate 0.91% among 650,000; in the data active means inhibition above about 50%
# A number is an active result; . = inactive; ! = not active in a repeat.
SMILES,FBW7 activator,TEAD-YAP block,GPR151 ag,MITF inh
CCOC(=O)N1CCN(C(=O)Cn2cnc3ccccc32)CC1,.,.,.,.
CC1=C(C(=O)OC(C)C)C(c2cccc(Oc3ccccc3)c2)C(C(=O)OC(C)C)=C(C)N1,.,.,.,.
O=C(c1ccc2cncc(-c3ccccc3)c2n1)N1CCOCC1,.,36,.,.
Nc1nc(Nc2ccc3ncccc3c2)nc2c1ncn2-c1ccccc1,51.9,32.6,.,.
Cc1nc(N2CCOCC2)c2c(C)c(C(=O)Nc3c(C)cc(Br)cc3C)sc2n1,.,.,.,.
COCCOC(=O)C1=C(C)NC2=C(C(=O)CC(c3cccs3)C2)C1c1ccccc1F (centres undefined),.,.,.,.
O=C(CCl)N(CC1CCCO1)C1CCS(=O)(=O)C1 (centres undefined),.,.,.,.
Cc1ccc2ccc(C(Nc3ccccn3)c3ccc(C)c(C)c3)c(O)c2n1 (centres undefined),.,.,.,.
FC(F)(F)c1cccc(CNc2nc(Nc3ccncc3)nc3c2ncn3-c2ccsc2)c1,.,.,.,.
O=C(COC(=O)c1ccccc1Cl)Nc1ccc2c(c1)OCO2,.,.,.,.
CCc1ccc2nc(N3CCCC(C(=O)O)C3)sc2c1 (centres undefined),.,57.6,.,.
O=C(Nc1cccc(-c2ccncc2)c1)C1Cc2c(ccc3ccccc23)O1 (centres undefined),.,.,.,.
CN(C)c1ccc(C2NC(=O)c3ccccc3N2)cc1 (centres undefined),.,56,.,.
COc1cccc2c1OC(c1ccccc1Cl)N1N=C(c3ccc(C)o3)CC21 (centres undefined),.,44,.,.
COc1ccc(C(=O)N/N=C(\C)CC(=O)NCc2ccco2)cc1OC,.,35.1,.,.
CCC(C)(C)NC(=O)C(OC(=O)c1ccco1)c1ccc(C)cc1 (centres undefined),1.9,.,.,.
Cc1ncn(-c2ccc(Nc3nccc(Nc4cccc(N)c4)n3)cc2)n1,.,35,.,.
COc1cc(C(=O)N/N=C/c2ccc(O)cc2O)cc(OC)c1OC,.,55,.,52
COc1ccccc1/C=N/Nc1nc(-c2ccccc2)cc(=O)[nH]1,.,50.3,.,.
OCCNc1nc(NCCN2CCOCC2)nc2c1ncn2-c1ccsc1,.,.,.,.
COc1ccc(CCNc2nc(NC3CCC(O)CC3)nc3c2ncn3-c2ccsc2)cc1 (centres undefined),.,48,.,.
Cc1nn(-c2ccccc2)c2c1C1(C(C#N)=C(N)O2)c2ccccc2-c2ccccc21,.,.,.,.
c1cc(-n2cnc3c(Nc4ccc5c(c4)OCO5)nc(Nc4ccc(N5CCOCC5)cc4)nc32)cs1,.,42,.,.
COCCNC(=O)c1ccc2cncc(-c3cc4ccccc4o3)c2n1,.,60,.,.
CN1C(C(=O)Nc2ccccn2)=C(O)c2sccc2S1(=O)=O,2.0!,.,.,.
SMILES,FBW7 activator,TEAD-YAP block,GPR151 ag,MITF inh
CC(=O)c1ccc(S(=O)(=O)N(C2=NCCCS2)c2ccc(F)cc2)cc1,.,.,.,.
Cc1cc(C)c2c(N)c(C(=O)Nc3ccccn3)sc2n1,.,95,.,.
COc1ccc(N2CCN(C(=O)c3sc4cc(OC)ccc4c3Cl)CC2)cc1,.,.,.,.
O=C(N/N=C/c1ccc2ccccc2c1)c1ccc(O)cc1O,.,37,.,.
COc1cccc(-c2cnc(NCc3cccc(Cl)c3)n2C)c1,.,41,.,.
CCCOc1ccc(C2C(C(=O)OCCOCC)=C(C)NC3=C2C(=O)CCC3)cc1OC (centres undefined),.,.,.,.
O=C(Nc1ncc([N+](=O)[O-])s1)c1cccc2ccccc12,.,.,.,.
Cc1ccccc1C(O)(C(=O)N=c1ccccn1O)c1ccccc1C,.,.,.,.
C=CCn1c(C)cc(C(=O)CSc2nnc(N)s2)c1C,.,39,.,.
CCNc1nc(NCC)n2c(SCC(=O)Nc3cccc(Cl)c3C)nnc2n1,.,.,.,76
COc1ccc(-c2nnc(Nc3ccc4c(c3)ncn4-c3ccccc3C)c3ccccc23)cc1,.,.,.,.
O=C(CSc1nc2ccccc2[nH]1)Nc1ccc(Br)cn1,.,76.1,.,.
COCCNc1oc(-c2ccccc2F)nc1C#N,.,.,.,.
COc1cccc(NC2=NCC(=O)N2c2cc(C)ccc2C)c1,.,.,.,.
CCOc1ccc(C(Nc2cc(C)ccn2)c2ccc3cccnc3c2O)cc1C (centres undefined),.,86,.,.
CN1CCN(Cc2cccc3c2oc2ccccc23)CC1CCO (centres undefined),.,.,.,.
CC(C)(C)c1ccc(/C=C/C(=O)Nc2ccccn2)cc1,.,70,.,.
O=C(N/N=C/c1ccc(/C=N/NC(=O)c2ccccc2O)cc1)c1ccccc1O,.,59,.,.
CCC(=O)NC(c1cccs1)c1ccc2cccnc2c1O (centres undefined),.,77,.,.
Cc1nnc2ccc(SCC(=O)NC3CCN(c4ccccc4)CC3)nn12,.,.,.,.
CC(=C/c1ccccc1)/C=N/n1c(-c2ccncc2)n[nH]c1=S,.,39,.,.
c1cncc(CCNc2ccc3ncc(-c4ccc5ccccc5c4)n3n2)c1,.,.,.,.
Cc1c(Cl)cccc1NC(=O)c1cc(S(=O)(=O)NCc2ccco2)ccc1F,2.0,.,.,.
COC(=O)c1ccc(NC(=O)c2cc(OC)c(OC)c(OC)c2)cc1,.,59,.,.
Cc1c(CN2CCC3(CC2)NC(=O)c2ccccc2O3)cnn1C,.,.,.,.
SMILES,FBW7 activator,TEAD-YAP block,GPR151 ag,MITF inh
COCCCNC(=O)CCc1nnc(C2(c3ccc(Cl)cc3)CCC2)o1,.,.,.,.
c1ccc(-c2ccccn2)nc1,.,.,.,.
FC(F)(F)c1ccc(Cn2cnc3c(NCc4cccc(C(F)(F)F)c4)nc(Nc4ccc(C(F)(F)F)cc4)nc32)cc1,.,.,.,.
COc1cccc(CNC(=O)C(=O)Nc2cc(Cl)ccc2OC)c1,.,.,.,.
CCN1C(=O)N(CC)C2NC(=S)NNC21 (centres undefined),.,81.7,.,.
Cc1ccc(NC(=O)COc2ccccc2C(N)=O)c(C)c1,.,.,.,.
Cc1c(NC(=O)CSc2nnc3c4ccccc4n(CCc4ccccc4)c3n2)c(=O)n(-c2ccccc2)n1C,.,47,.,.
COc1ccc(Cl)cc1NS(=O)(=O)c1cc(C)ccc1OC,.,.,.,.
COc1ccc2occ(C(=O)c3oc4ccccc4c3N)c2c1,.,32,.,.

# Compound activity deposited in PubChem by The Scripps Research Institute Molecular Screening Center.
